# Data published in PubChem BioAssay.
# Activity calls are given as the source filed them. Unless noted, the rule behind the calls is not given here.
# Experiments:
# [1] = compound effects on lung adenocarcinoma cell viability – A549, calcein-AM fluorescence, 48 h, basal, profiling panel (AID 1162); conditions: higher = more signal; note: test concentration not given here
# [2] = compound effects on differentiated 3T3-L1 adipocyte viability – cell-based, 3T3-L1 adipocytes, calcein-AM fluorescence, 48 h, basal, profiling panel (AID 1163); conditions: 3T3-L1 adipocytes viability, higher = more signal; note: test concentration not given here
# [3] = compound effects on hepatocellular carcinoma cell viability – HepG2, calcein-AM fluorescence, 48 h, basal, profiling panel (AID 1164); conditions: higher = more signal; note: test concentration not given here
# [4] = compound effects on multiple myeloma cell viability – MM1S, calcein-AM fluorescence, 48 h, basal, profiling panel (AID 1165); conditions: higher = more signal; note: test concentration not given here
# [5] = calcein-AM signal in unstimulated myeloma cells – cell-based, calcein-AM fluorescence, 48 h, PK04 Diversity Set, profiling panel (AID 1166); conditions: RPMI8226 myeloma viability, higher = more signal;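 note: cells grown under basal conditions without added stimulus; test concentration not given here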
# [6] = JC-1 mitochondrial signal, unstimulated HepG2 cells – cell-based, JC-1 fluorescence, 24 h, 100 nL compound, profiling panel (AID 1167); conditions: HepG2 mitochondrial potential, higher = more signal; note: test concentration not given here
# [7] = JC-1 mitochondrial signal, unstimulated adipocytes – cell-based, JC-1 fluorescence, 3T3-L1 adipocytes, 24 h, 100 nL compound, profiling panel (AID 1168); conditions: JC-1 mitochondrial fluorescence, higher = more signal, called active from +8 up or from −8 down; note: test concentration not given here
# [8] = JC-1 mitochondrial signal, unstimulated myeloma cells – cell-based, JC-1 fluorescence, RPMI8226, 24 h, 100 nL compound, profiling panel (AID 1169); conditions: JC-1 mitochondrial potential fluorescence, higher = more signal; note: test concentration not given here
# [9] = JC-1 mitochondrial signal, unstimulated MM1S myeloma – cell-based, JC-1 fluorescence, 24 h, 100 nL compound, profiling panel (AID 1170); conditions: MM1S mitochondrial potential, higher = more signal; note: test concentration not given here
# [10] = resazurin metabolic signal in A549 cells – cell-based, resazurin fluorescence, 24 h, PK04 Diversity Set, profiling panel (AID 1171); conditions: A549 viability, higher = more signal, called active from +8 up or from −8 down; note: test concentration not given here
# [11] = resazurin metabolic signal in HepG2 cells – cell-based, resazurin fluorescence, 24 h, PK04 Diversity Set, profiling panel (AID 1172); conditions: HepG2 viability, higher = more signal; note: test concentration not given here
# [12] = budding yeast growth changes without added modifier – OD600, strain BY4716, 24 h, basal condition, primary screen (AID 1173); conditions: S. cerevisiae BY4716 growth, OD600, 24 h; higher = more signal, called active from +8 up or from −8 down
# [13] = viability profiling in MM1S myeloma cells – cell-based, resazurin fluorescence, basal, 24 h, PK04 Diversity Set, profiling panel (AID 1174); conditions: higher = more signal, called active from +8 up or from −8 down; note: test concentration not given here
# [14] = target: Dihydroorotate dehydrogenase (quinone), mitochondrial (Plasmodium falciparum (isolate 3D7)) (UniProt Q08210); assay: inhibition of P. falciparum DHODH – biochemical, C-terminal His tag, absorbance 600 nm, primary screen (AID 1175); conditions: PfDHODH enzyme, DCIP absorbance 600 nm; higher = more signal, called active from +8 up or from −8 down;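 note: recombinant parasite enzyme with a five histidine tag at its C terminus; test concentration not given here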
# [15] = inhibition of PAO1 biofilm formation – strain PAO1, LB-PBS medium, absorbance 600 nm, primary screen (AID 1176); note: test concentration not given here; conditions: P. aeruginosa PAO1 growth/biofilm, A600, 12 h; higher = more signal
# [16] = growth modulation of vineyard yeast isolate – strain RM11-1a, OD600, basal, 24 h, primary screen (AID 1177);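 note: cultures grown under basal conditions with no added stressor; test concentration not given here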; conditions: S. cerevisiae RM11-1a growth, OD600, 24 h; higher = more signal, called active from +8 up or from −8 down
# [17] = growth of efflux-deficient E. coli DRC39 – strain DRC39, OD650, 24 h, E. coli filamentation inducers, primary screen (AID 1178);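 note: growth measured as culture turbidity by optical density at 650 nm; test concentration not given here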; conditions: E. coli DRC39 acrAB, higher = more signal, called active from +8 up or from −8 down
# [18] = growth of efflux-deficient E. coli DRC39 – strain DRC39, OD650, 48 h, E. coli filamentation inducers, primary screen (AID 1179);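 note: screen aims at cell division blockers that make cells filament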; conditions: E. coli DRC39 delta-acrAB growth, higher = more signal, called active from +8 up or from −8 down
# [19] = viability profiling in RPMI8226 myeloma cells – cell-based, resazurin fluorescence, basal, 24 h, PK04 Diversity Set, profiling panel (AID 1180); conditions: higher = more signal;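 note: RPMI8826 multiple myeloma cell line at 5000 cells per well; test concentration not given here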
# [20] = target: E3 ubiquitin-protein ligase XIAP (Homo sapiens) (UniProt P98170); assay: small molecules binding XIAP protein – biophysical, small-molecule microarray, fluorescence 635 nm, primary screen (AID 1181); conditions: higher = more signal;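 note: score merges 667 nm emission and signal to noise over triplicate slides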
# Chain of E3 ubiquitin-protein ligase XIAP (Homo sapiens) (P98170 whole entry, looked up): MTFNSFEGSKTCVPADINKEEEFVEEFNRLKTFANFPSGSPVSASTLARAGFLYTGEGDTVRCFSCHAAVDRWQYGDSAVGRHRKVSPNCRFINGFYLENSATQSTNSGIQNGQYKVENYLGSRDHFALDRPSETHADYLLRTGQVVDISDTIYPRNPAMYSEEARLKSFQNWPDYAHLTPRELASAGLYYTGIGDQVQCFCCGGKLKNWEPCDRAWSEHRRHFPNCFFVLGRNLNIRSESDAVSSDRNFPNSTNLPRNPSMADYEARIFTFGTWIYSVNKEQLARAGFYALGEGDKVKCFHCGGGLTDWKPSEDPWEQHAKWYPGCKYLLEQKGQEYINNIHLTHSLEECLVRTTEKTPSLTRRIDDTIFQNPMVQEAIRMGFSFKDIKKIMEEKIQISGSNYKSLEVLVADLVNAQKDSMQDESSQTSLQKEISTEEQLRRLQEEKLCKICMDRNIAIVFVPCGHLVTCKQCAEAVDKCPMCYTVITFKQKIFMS
# Chain of Dihydroorotate dehydrogenase (quinone), mitochondrial (Plasmodium falciparum (isolate 3D7)) (Q08210 whole entry, looked up): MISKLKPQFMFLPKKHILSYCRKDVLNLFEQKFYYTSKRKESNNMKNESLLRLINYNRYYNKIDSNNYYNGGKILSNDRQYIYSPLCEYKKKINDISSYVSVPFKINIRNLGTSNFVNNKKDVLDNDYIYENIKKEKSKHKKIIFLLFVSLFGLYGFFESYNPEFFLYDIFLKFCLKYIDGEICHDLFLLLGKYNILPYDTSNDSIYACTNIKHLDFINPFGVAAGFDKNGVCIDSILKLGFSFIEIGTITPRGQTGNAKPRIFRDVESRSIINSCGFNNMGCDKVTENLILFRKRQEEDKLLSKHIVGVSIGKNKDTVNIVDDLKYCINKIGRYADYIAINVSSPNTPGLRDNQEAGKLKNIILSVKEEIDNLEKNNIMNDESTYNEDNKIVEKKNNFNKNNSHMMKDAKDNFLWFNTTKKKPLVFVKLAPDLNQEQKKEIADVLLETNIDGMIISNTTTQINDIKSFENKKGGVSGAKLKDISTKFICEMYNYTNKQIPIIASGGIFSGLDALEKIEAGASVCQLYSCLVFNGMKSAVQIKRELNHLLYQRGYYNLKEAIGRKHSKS
smiles,measurement,setting,value
C#CCN(C(=O)OC(C)(C)C)[C@H](CO)c1ccccc1,z-score,[1],-0.413
same,z-score,[2],-0.24
same,z-score,[3],-1.51
same,z-score,[4],-0.404
same,z-score,[5],-0.404
same,z-score,[6],-1.16
same,z-score,[7],0.0135 (inactive)
same,z-score,[8],0.136
same,z-score,[9],-0.125
same,z-score,[10],0.659 (inactive)
same,z-score,[11],0.739
same,z-score,[12],-7.87 (inactive)
same,z-score,[13],-0.351 (inactive)
same,composite z-score,[14],-0.2 (inactive)
same,z-score,[15],-0.234 (inactive)
same,z-score,[16],-0.184 (inactive)
same,z-score,[17],0.47 (inactive)
same,z-score,[18],-0.652 (inactive)
same,z-score,[19],-0.336
same,composite z-score,[20],-0.005
CCOC(=O)C=C1C[C@@H](c2cccc([N+](=O)[O-])c2)O[C@@H](c2cccc([N+](=O)[O-])c2)O1,z-score,[1],-0.865
same,z-score,[2],-0.477
same,z-score,[3],0.177
same,z-score,[4],-0.71
same,z-score,[5],-0.588
same,z-score,[6],3.97
same,z-score,[7],0.94 (inactive)
same,z-score,[8],0.779
same,z-score,[9],-0.351
same,z-score,[10],1.44 (inactive)
same,z-score,[11],0.151
same,z-score,[12],2.03 (inactive)
same,z-score,[13],0.226 (inactive)
same,composite z-score,[14],0.917 (inactive)
same,z-score,[15],0.285 (inactive)
same,z-score,[16],1.79 (inactive)
same,z-score,[17],-0.402 (inactive)
same,z-score,[18],0.335 (inactive)
same,z-score,[19],-0.969
same,composite z-score,[20],0.127
O=C1N(Cc2ccccc2)Cc2ccccc2C[C@@]12COC(c1ccc(OCCCO)cc1)=N2,z-score,[1],-1.62
same,z-score,[2],1.06
same,z-score,[3],0.325
same,z-score,[4],-3.63
same,z-score,[5],-4.39
same,z-score,[6],-0.641
same,z-score,[7],0.172 (inactive)
same,z-score,[8],-1.18
same,z-score,[9],-1.91
same,z-score,[10],-2.8 (inactive)
same,z-score,[11],0.775
same,z-score,[12],0.842 (inactive)
same,z-score,[13],-8.43 (active)
same,composite z-score,[14],0.719 (inactive)
same,z-score,[15],-0.289 (inactive)
same,z-score,[16],4.69 (inactive)
same,z-score,[17],1.42 (inactive)
same,z-score,[18],0.0613 (inactive)
same,z-score,[19],-2.81
same,composite z-score,[20],-0.124
Cc1cccc([C@H]2C[C@H]3C(Br)=C[C@@]2(CO)C(=O)[C@]32CO2)c1,z-score,[1],-0.602
same,z-score,[2],0.0875
same,z-score,[3],-0.729
same,z-score,[4],-2.43
same,z-score,[5],-0.551
same,z-score,[6],-2.11
same,z-score,[7],-0.0495 (inactive)
same,z-score,[8],-0.0551
same,z-score,[9],-0.876
same,z-score,[10],0.393 (inactive)
same,z-score,[11],0.888
same,z-score,[12],-5.63 (inactive)
same,z-score,[13],-0.398 (inactive)
same,composite z-score,[14],-0.287 (inactive)
same,z-score,[15],0.343 (inactive)
same,z-score,[16],-0.169 (inactive)
same,z-score,[17],0.258 (inactive)
same,z-score,[18],0.294 (inactive)
same,z-score,[19],0.214
same,composite z-score,[20],0.273
CC(C)C[C@@H]1NC(=O)[C@H]2C[C@@H](C(=O)O)[C@@H](c3cccc(OCCO)c3)N2C1=O,z-score,[1],-0.218
same,z-score,[2],-0.234
same,z-score,[3],-0.072
same,z-score,[4],-1.36
same,z-score,[5],-0.0757
same,z-score,[6],0.664
same,z-score,[7],-0.115 (inactive)
same,z-score,[8],-0.0946
same,z-score,[9],-0.449
same,z-score,[10],0.668 (inactive)
same,z-score,[11],0.109
same,z-score,[12],-0.25 (inactive)
same,z-score,[13],-0.636 (inactive)
same,composite z-score,[14],-1.19 (inactive)
same,z-score,[15],0.202 (inactive)
same,z-score,[16],-0.79 (inactive)
same,z-score,[17],-0.191 (inactive)
same,z-score,[18],0.421 (inactive)
same,z-score,[19],0.462
same,composite z-score,[20],0.0845
COc1cccc(C)c1NC(=O)O[C@H]1[C@H](OC(=O)Nc2ccccc2-c2ccccc2)[C@@H](OC(=O)Nc2ccccc2-c2ccccc2)[C@@H](OC)O[C@@H]1CO,z-score,[1],-2.87
same,z-score,[2],0.458
same,z-score,[3],-3.51
same,z-score,[4],-3.08
same,z-score,[5],-3.27
same,z-score,[6],1.98
same,z-score,[7],1.62 (inactive)
same,z-score,[8],-0.928
same,z-score,[9],-1.41
same,z-score,[10],-4.57 (inactive)
same,z-score,[11],-2.77
same,z-score,[12],2.22 (inactive)
same,z-score,[13],-3.21 (inactive)
same,composite z-score,[14],1.24 (inactive)
same,z-score,[15],1.23 (inactive)
same,z-score,[16],4.5 (inactive)
same,z-score,[17],-0.349 (inactive)
same,z-score,[18],-0.846 (inactive)
same,z-score,[19],-2.61
same,composite z-score,[20],0.268
COC(=O)[C@]1(Cc2ccccc2CN=[N+]=[N-])N=C(c2ccc(OCCCO)cc2)O[C@@H]1c1ccccc1N=[N+]=[N-],z-score,[1],-3.25
same,z-score,[2],-0.028
same,z-score,[3],-5.51
same,z-score,[4],-3.55
same,z-score,[5],-4
same,z-score,[6],1.52
same,z-score,[7],-0.387 (inactive)
same,z-score,[8],-1.06
same,z-score,[9],-2.47
same,z-score,[10],-2.73 (inactive)
same,z-score,[11],-2
same,z-score,[12],1.09 (inactive)
same,z-score,[13],-4.02 (inactive)
same,composite z-score,[14],-0.123 (inactive)
same,z-score,[15],1.06 (inactive)
same,z-score,[16],1.77 (inactive)
same,z-score,[17],1.74 (inactive)
same,z-score,[18],0.918 (inactive)
same,z-score,[19],-6.89
same,composite z-score,[20],-0.188
COc1cc2c(cc1O)C(C)N(Cc1sc3ccccc3c1Cl)CC2 (stereo not given),z-score,[1],0.0824
same,z-score,[2],-0.0046
same,z-score,[3],-0.0238
same,z-score,[4],0.141
same,z-score,[5],0.624
same,z-score,[6],-1.08
same,z-score,[7],-0.632 (inactive)
same,z-score,[8],0.838
same,z-score,[9],-0.995
same,z-score,[10],-0.205 (inactive)
same,z-score,[11],0.311
same,z-score,[12],-0.961 (inactive)
same,z-score,[13],0.0446 (inactive)
same,composite z-score,[14],-2.64 (inactive)
same,z-score,[15],0.668 (inactive)
same,z-score,[16],-0.123 (inactive)
same,z-score,[17],1.14 (inactive)
same,z-score,[18],0.717 (inactive)
same,z-score,[19],-0.0875
same,composite z-score,[20],-0.148
COc1ccc(NN2C(C(O)c3ccc(F)cc3)C=CC3C(=O)N(C4CCCCC4)C(=O)C32)cc1 (stereo not given),z-score,[1],-0.705
same,z-score,[2],-0.17
same,z-score,[3],-0.0716
same,z-score,[4],-1.05
same,z-score,[5],-1.08
same,z-score,[6],-0.496
same,z-score,[7],-1.23 (inactive)
same,z-score,[8],-0.169
same,z-score,[9],-0.191
same,z-score,[10],0.227 (inactive)
same,z-score,[11],-0.598
same,z-score,[12],0.0789 (inactive)
same,z-score,[13],-0.209 (inactive)
same,composite z-score,[14],-0.328 (inactive)
same,z-score,[15],1.68 (inactive)
same,z-score,[16],0.816 (inactive)
same,z-score,[17],-0.385 (inactive)
same,z-score,[18],-0.0595 (inactive)
same,z-score,[19],-0.352
same,composite z-score,[20],-0.0726
